Hits are enriched below; roughly 0.8% of the tested compounds scored in any of these assays.
TDP1 block: qHTS Assay for Inhibitors of Tyrosyl-DNA Phosphodiesterase (TDP1); Tyrosyl-DNA phosphodiesterase 1 (Homo sapiens), Q9NUW8; 0.28% of 350,000 active; Potency, µM (top dose mostly 130 µM), actives largely listed as inhibitors; AID 485290, 2010; recombinant TDP1, AlphaScreen DNA substrate cleavage; further: nearly all actives have a fitted effect of over 40% in size
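Compounds were preincubated with Tdp1 (1 nM final) for 15 min at room temperature before substrate (15 nM final) started a 5 min reaction; beads (10 ug/ml final) were then added for 10 min before AlphaScreen detection.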
PGK inhibitor: qHTS Assay to Find Inhibitors of Phosphoglycerate Kinase; Potency, µM (doses to about 57.5 µM), usual class: inhibitors; PGK/GAPDH coupled, Kinase-Glo luminescence, 60 min; 0.043% of 380,000 active; further: nearly all actives have a fitted effect of over 60% in size
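Recombinant glycosomal PGK reaction used 1,3-bisphosphoglycerate generated in-well by GAPDH (100nM final) in 100mM TEA pH 7.6, 5mM MgCl2, 0.01% Tween-20. After 60 minutes at room temperature, ATP was read by Kinase-Glo Plus luminescence end-point.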
FEN1 inhibitor: qHTS Assay for the Inhibitors of Human Flap endonuclease 1 (FEN1); P39748; Recombinant FEN1 flap cleavage, fluorescence, 15 min; Potency, µM (series often up to 114 µM), actives largely listed as inhibitors; 0.35% of 390,000 active; AID 588795, 2011; further: nearly all actives have a fitted effect of over 65% in size
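Read-out was taken twice, immediately and after 15 min, following addition of 50 nM substrate to 10 nM FEN1 that had sat with test compound for 15 min at room temperature. Curves came from a four-parameter Hill model.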
PI4K2A inh: qHTS for small molecular inhibitors of PI4K2A. Phosphatidylinositol 4-kinase type 2-alpha (Homo sapiens), Q9BTU6. purified PI4K2A, ADP-Glo luminescence, 1 h; stronger effect = lower value. activity change, negative = inhibition, % at 76.9 µM. 0.13% of 420,000 active. AID 1346378, 2018; in the data active means activity change below about -50%; inconclusive means mostly about -30% to -49%
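In this quantitative HTS, ADP production by PI4K2A was quantified luminescently after 1 h at ambient temperature; 100 microM adenosine served as plate-quality control.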
APEX1 inh: qHTS Assay for Inhibitors of the Human Apurinic/apyrimidinic Endonuclease 1 (APE1) | DNA repair nuclease/redox regulator APEX1 (Homo sapiens), P27695 | recombinant APE1, TAMRA/BHQ-2 abasic DNA cleavage fluorescence | Potency, µM (series often up to 65.8 µM), actives largely listed as inhibitors | 0.35% of 350,000 active | AID 2517, 2012; further: nearly all actives have a fitted effect of over 55% in size
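APE1 at 0.75 nM preincubated 15 min at room temperature with compound. Reaction then started with 50 nM double-stranded THF-abasic substrate labelled with TAMRA/BHQ-2, and 525/598 nm fluorescence read kinetically. Activity taken as third-minus-first read difference, normalized to DMSO and NSC13755 controls.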
Tb PFK inh-1: qHTS Assay to Find Inhibitors of T. brucei phosphofructokinase; ATP-dependent 6-phosphofructokinase (Trypanosoma brucei brucei), O15648; T. brucei PFK, ADP-Glo luminescence; Potency, µM (titrated, usually from 57.5 µM), hits mostly inhibitors; 0.17% of 330,000 active; further: nearly all actives have a fitted effect of over 60% in size
Target sequence (O15648 whole entry, looked up): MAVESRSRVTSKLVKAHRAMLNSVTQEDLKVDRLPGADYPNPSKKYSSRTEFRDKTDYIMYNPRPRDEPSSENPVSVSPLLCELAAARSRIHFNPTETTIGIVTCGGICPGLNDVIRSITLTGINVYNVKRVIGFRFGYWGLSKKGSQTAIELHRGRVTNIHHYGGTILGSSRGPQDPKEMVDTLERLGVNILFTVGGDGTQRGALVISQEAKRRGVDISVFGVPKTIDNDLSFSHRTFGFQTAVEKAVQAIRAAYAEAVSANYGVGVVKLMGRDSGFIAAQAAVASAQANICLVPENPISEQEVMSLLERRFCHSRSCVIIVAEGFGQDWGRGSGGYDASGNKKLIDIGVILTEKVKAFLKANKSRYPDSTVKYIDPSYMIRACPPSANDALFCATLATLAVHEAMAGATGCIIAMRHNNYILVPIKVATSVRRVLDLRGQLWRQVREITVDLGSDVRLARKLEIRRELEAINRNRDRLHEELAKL
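Activity is normalized to no-enzyme wells (full inhibition) and 1.25 nM enzyme wells (no inhibition). Reaction: 0.5 mM F6P, 0.1 mM ATP, 45 min RT, ADP-Glo luminescence; concentration-response curves fitted and classed by quality.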
TbPFK ATP: Tb PFK orthogonal confirmatory assay using ATP depletion (Kinase-Glo Plus) as an alternative measure of Tb PFK activity: Hit Validation; shares compounds with Tb PFK inh-1; Potency, µM (titrated, usually from 57.5 µM); AID 504636, 2011; 47% of 1,100 active; Tb PFK enzyme, ATP depletion, Kinase-Glo Plus luminescence; calls by dose curve; further: nearly all actives have a fitted effect of over 60% in size
Tb PFK inh-2: Inhibitors of T. brucei phosphofructokinase: Hit Validation; shares compounds with Tb PFK inh-1; purified T. brucei PFK, ADP-Glo luminescence, 45 min; Potency, µM (titrated, usually from 57.5 µM), hits mostly inhibitors; 41% of 1,100 active; further: nearly all actives have a fitted effect of over 60% in size
Large screens that a line does not name were inactive (follow-up assays come after a bar, where shown). Unless noted, the call rests on the fitted dose curve; in most records, active means well fitted curve in the direction sought with a large enough effect; inconclusive means small, poorly fitted or top-dose-only effect, or another doubt; inactive means no such curve, though single readings can be large; an effect the other way counts as inactive or inconclusive.

C=C(C)C1CCC(C)=CC1c1c(OC)cc(C)cc1OC (configuration not stated)	TDP1 block inconclusive (no result: PGK inhibitor, FEN1 inhibitor, PI4K2A inh, Tb PFK inh-1)
COc1cccc(OP(=O)(Nc2ccccc2)Oc2cccc(OC)c2)c1	none (no result: TDP1 block)
Cl/C=C\Cl	none (no result: PGK inhibitor, FEN1 inhibitor, PI4K2A inh, Tb PFK inh-1)
[O-][Cl+2]([O-])O	none (no result: PGK inhibitor, FEN1 inhibitor, PI4K2A inh, Tb PFK inh-1)
Oc1cc2c(cc1C(c1ccc(Cl)c(Cl)c1)N1CCCC1)OCO2 (configuration not stated)	Tb PFK inh-1 21µM | TbPFK ATP inconclusive | Tb PFK inh-2 inconclusive
O=C(NNc1nc2ccccc2s1)Nc1ccc(Cl)c(Cl)c1	Tb PFK inh-1 inconclusive (no result: TDP1 block) | TbPFK ATP inconclusive | Tb PFK inh-2 inactive
C[C@H](NC(=O)C1CCN(S(=O)(=O)c2ccccc2)CC1)C(=O)NCc1ccc(Cl)c(Cl)c1	Tb PFK inh-1 27µM | TbPFK ATP 21µM | Tb PFK inh-2 inconclusive
CNC(=S)NNC(=O)c1cccn(Cc2ccc(Cl)c(Cl)c2)c1=O	Tb PFK inh-1 8.5µM | TbPFK ATP 2.7µM | Tb PFK inh-2 8.5µM
C=CCNC(=S)NNC(=O)c1cccn(Cc2ccc(Cl)c(Cl)c2)c1=O	Tb PFK inh-1 8.5µM | TbPFK ATP 8.5µM | Tb PFK inh-2 11µM
O=C(COc1ccc([N+](=O)[O-])cc1)Nc1cc(C(=O)O)cc(C(=O)O)c1	Tb PFK inh-1 inconclusive | TbPFK ATP 13µM | Tb PFK inh-2 27µM
CC(C)(Cl)Cl	none (no result: PGK inhibitor, FEN1 inhibitor, PI4K2A inh, Tb PFK inh-1)
O=C(Cc1cccc(C(F)(F)F)c1)Nc1ccc(S(=O)(=O)N2CCCC2)cc1	Tb PFK inh-1 inconclusive | TbPFK ATP inconclusive | Tb PFK inh-2 inconclusive
O=[N+]([O-])C(Br)Br	none (no result: PGK inhibitor, FEN1 inhibitor, PI4K2A inh, Tb PFK inh-1)
CCOC(=O)C(O)(c1ccc(NC(=O)c2ccc(Cl)c(Cl)c2)cc1)C(F)(F)F (configuration not stated)	APEX1 inh inconclusive
O=C1N(c2ccc(Cl)c(Cl)c2)CN(Cc2ccccc2)CN1n1cnnc1	Tb PFK inh-1 27µM | TbPFK ATP inconclusive | Tb PFK inh-2 inactive
C[C@]12C/C(=C/O)C(=O)C[C@@H]1CC[C@@H]1[C@@H]2CC[C@@]2(C)[C@H]1CC[C@]2(C)O	none (no result: PGK inhibitor, FEN1 inhibitor, Tb PFK inh-1)
CNCc1ccccc1	none (no result: PGK inhibitor, FEN1 inhibitor, Tb PFK inh-1)
COc1ccccc1NS(=O)(=O)c1cccc(-n2c(O)c(C=Nc3ccccc3C(=O)O)c3ccccc3c2=O)c1	FEN1 inhibitor 79µM, Tb PFK inh-1 inconclusive | TbPFK ATP inactive | Tb PFK inh-2 inconclusive
C[N+]1(CCF)[C@@H]2CC[C@H]1CC(OC(=O)C(O)(c1ccccc1)c1ccccc1)C2 (some centres not stated)	none (no result: TDP1 block, PGK inhibitor, FEN1 inhibitor, APEX1 inh, Tb PFK inh-1)

Source: PubChem (National Center for Advancing Translational Sciences (NCATS))
